Experimental data from PubChem BioAssay AID977628 (Broad Institute, 2014).
Fewer than 10 of roughly 1,900 compounds were called active. Inconclusive results (about 20%) are left out.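 The calls were made as follows: active = compound lowering the normal-ribosome reporter at least twice as much as the humanized-ribosome reporter, growth loss under a set limit; inconclusive = no clear call, values can overlap the other calls; inactive = the rest.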 Not all results are given here.

Experiment: growth of wild-type and h24-humanized E. coli strains – h24 mutant RFP vs wild-type GFP, cherry-pick, dose response (AID 977628)
Conditions: E. coli WT GFP strain growth, fluorescence, 24 h; series mostly up to 50 µM

outcome, inactive:
CCn1c(NC(=O)c2nn(C)cc2Br)nc2ccccc21
Cc1ccc(C(=O)NCC(=O)OCC(=O)Nc2cccc(S(=O)(=O)N3CCCC3)c2)cc1C
O=C(NCCc1ccccc1)c1cccc(NC(=O)c2ccccc2)c1
CNC(=O)c1ccsc1NC(=O)c1ccc(S(=O)(=O)N2CCc3ccccc32)cc1
O=C(N[C@@H](Cc1ccccc1)C(=O)OCc1ccccc1)c1nc[nH]c1C(=O)NC1CCNCC1
COc1ccccc1N1CCN(Cc2ccc(OC)c3ccccc23)CC1
Cc1n[nH]c(C)c1S(=O)(=O)N1CCCC(C(=O)Nc2ccc(Br)cc2)C1 (stereo not drawn)
COc1ccccc1CC(=O)NCCc1c[nH]c2ccccc12
CC(=O)Nc1ccc(CNc2nc(NCCN(C)C)nc3cc(-c4ccccc4)sc23)cc1
CC1CCCC(NC(=O)COC(=O)[C@@H]2CC(O)CN2S(=O)(=O)c2ccc3c(c2)OCCO3)C1C (stereo partly drawn)
CCc1cc2cc(OC)ccc2nc1SCC(=O)Nc1cc(OC)c(OC)cc1C(=O)O
Cc1ccc2c(N)c(C(=O)c3ccccc3)sc2n1
COc1ccc(C2=NN(C(=O)c3cccnc3)C(c3ccccc3)C2)cc1 (stereo not drawn)
Cc1ccc(-c2c[n+](CC(=O)Nc3ccccc3)c3n2CCC3)cc1
Cc1ccc(OCCCC(=O)NC(C)c2ccccc2)c(C)c1 (stereo not drawn)
O=C(NCc1ccc2c(c1)OCO2)c1sccc1Br
Cc1cccc(NC(=O)c2nc(S(=O)(=O)Cc3ccccc3)ncc2Cl)c1
Cn1cc(CCC(=O)NCc2ccc3c(c2)OCO3)c2ccccc21
Cc1ccc(S(=O)(=O)NC(C)C(=O)NCc2ccc(Cl)cc2)cc1 (stereo not drawn)
CCc1c(N=O)c(-c2ccccc2)n(O)[n+]1[O-]
COc1ccc2c(c1)c1ncn(Cc3ccccn3)c(=O)c1n2C
O=C(c1cccc(F)c1)N1CCN(c2ccc([N+](=O)[O-])c3cccnc23)CC1
C[C@@H]1CN([C@@H](C)CO)C(=O)c2cc(NS(=O)(=O)c3ccccc3)ccc2O[C@@H]1CN(C)Cc1ccc(C(=O)Nc2ccccc2N)cc1
